Laboratory results taken from PubChem BioAssay AID1445 (SRMLSC, 2008).
In all, about 220,000 compounds went through this assay and about 910 (0.41%) were called active.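 Rule for the calls: active = primary inhibition above the hit cutoff, then over 50% inhibition at one or more dose response concentrations (cut at about 23% in these data, passing the limit was not always enough); inconclusive = conflicting primary data, or primary hits not chosen for dose response; inactive = low primary inhibition, or under 50% at every dose.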 What follows is part of a selection rich in actives, with near analogues and random picks from the rest. Entries with a potency or affinity are not part of this list.

biological target: Aminopeptidase N (Plasmodium falciparum (isolate 3D7)) (UniProt O96935); assay: P. falciparum M1AAP inhibitors, biochemical, fluorogenic H-Leu-NHMec substrate, 1536-well (AID 1445); settings: recombinant M1AAP, H-Leu-NHMec fluorogenic kinetic assay; at 30 µM, hits give high values unless noted;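 note: plate controls were DMSO full reaction for no effect and no enzyme background for full effect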
Sequence (O96935 whole entry, looked up): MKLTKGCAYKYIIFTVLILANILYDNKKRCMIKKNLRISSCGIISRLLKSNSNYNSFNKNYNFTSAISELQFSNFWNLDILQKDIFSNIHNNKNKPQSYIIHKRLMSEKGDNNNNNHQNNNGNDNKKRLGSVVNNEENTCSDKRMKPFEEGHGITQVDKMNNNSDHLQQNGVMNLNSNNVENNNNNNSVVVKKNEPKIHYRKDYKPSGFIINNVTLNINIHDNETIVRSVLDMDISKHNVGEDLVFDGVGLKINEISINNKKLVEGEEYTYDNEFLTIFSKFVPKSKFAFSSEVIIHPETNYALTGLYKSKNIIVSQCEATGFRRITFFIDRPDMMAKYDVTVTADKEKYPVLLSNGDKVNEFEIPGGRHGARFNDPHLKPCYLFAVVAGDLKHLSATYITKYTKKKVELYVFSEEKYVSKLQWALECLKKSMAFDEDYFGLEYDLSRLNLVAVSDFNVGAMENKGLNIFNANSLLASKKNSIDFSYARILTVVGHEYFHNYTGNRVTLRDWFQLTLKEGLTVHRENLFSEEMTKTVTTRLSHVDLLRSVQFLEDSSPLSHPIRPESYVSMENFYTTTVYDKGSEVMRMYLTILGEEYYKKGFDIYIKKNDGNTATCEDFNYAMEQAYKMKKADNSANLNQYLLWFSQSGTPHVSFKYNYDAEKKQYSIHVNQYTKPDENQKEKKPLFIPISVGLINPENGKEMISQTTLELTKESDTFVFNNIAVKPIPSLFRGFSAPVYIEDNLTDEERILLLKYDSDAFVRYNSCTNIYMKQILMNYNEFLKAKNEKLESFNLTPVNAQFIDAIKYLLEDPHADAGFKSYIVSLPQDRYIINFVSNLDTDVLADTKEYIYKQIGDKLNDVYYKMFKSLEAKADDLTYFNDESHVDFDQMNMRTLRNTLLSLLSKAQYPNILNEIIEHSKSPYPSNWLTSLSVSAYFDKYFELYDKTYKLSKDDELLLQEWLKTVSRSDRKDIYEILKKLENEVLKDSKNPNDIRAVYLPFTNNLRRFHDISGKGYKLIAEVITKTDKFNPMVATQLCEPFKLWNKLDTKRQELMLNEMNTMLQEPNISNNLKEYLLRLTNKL

| SMILES | inhibition |
| --- | --- |
| Cc1cccc(-c2c3c(=O)n(C)c(=O)n(C)c3cn2C(C)(C)C)c1 | 7.14% (inactive) |
| O=C(CSc1nccn1-c1ccc(Cl)cc1)Nc1ccc2c(c1)OCO2 | 1.54% (inactive) |
| CCOc1cc(/C=C2\SC(=Nc3ccccc3)N(c3ccccc3)C2=O)ccc1OCC(=O)O | 8.93% (inactive) |
| CCNC(=O)COC(=O)C1CCC(=O)N(c2ccc(OC)cc2)C1c1ccc(OC)cc1 (configuration not stated) | 12.7% (inactive) |
| O=C(CCNC(=O)c1ccccc1)N=Nc1c(O)[nH]c2ccccc12 | 14% (inactive) |
| CSc1nc2c(c(=O)n1C)SC(C)C2 (configuration not stated) | 1.34% (inactive) |
| Cc1nc(-c2ccccc2O)n(-c2ccccc2)n1 | 14.8% (inactive) |
| CCn1nnnc1SCC(=O)Nc1ccc(OCc2ccccc2)cc1 | 7.63% (inactive) |
| Cn1c(SCC(=O)N(Cc2ccccc2)C(C)(C)C)nc2ccccc21 | -3.33% (inactive) |
| Nc1nonc1C(=O)N/N=C/c1ccc(-c2cccc(C(=O)O)c2)o1 | 16.9% (inactive) |
| CCn1c(CSc2nc3ccccc3s2)nnc1SCC(=O)c1ccc(Cl)cc1 | 11.1% (inactive) |
| CCN(CC)S(=O)(=O)c1ccc(C(=O)Nc2ccc3c(c2)OCCO3)cc1 | 4.24% (inactive) |
| CC1CCc2cccc3c2N1c1cc(C#N)c(C#N)cc1O3 (configuration not stated) | -3.31% (inactive) |
| Cc1ccc2nc(CSc3nnc(Cc4cccs4)n3C3CCCCC3)cc(=O)n2c1 | 14.2% (inactive) |
| Cc1cc(C)n2nc(N)c(N=Nc3ccc4c(c3)OCO4)c2n1 | -0.91% (inactive) |
| Cc1cccc(NC(=O)c2c(-c3ccccc3)noc2C)n1 | 3.16% (inactive) |
| Cc1nc(SCC(=O)Nc2ccccc2)c2oc3ccccc3c2n1 | -7.15% (inactive) |
| CCc1nnc(NS(=O)(=O)c2ccc(NC(=S)NC(=O)c3ccncc3)cc2)s1 | 4.45% (inactive) |
| O=C(CCN1CCOCC1)NNC(=O)/C(=C/c1ccccc1)NC(=O)c1ccccc1 | 5.04% (inactive) |
| CCOc1ccccc1OCC(=O)Nc1nnc(C)s1 | 0.54% (inactive) |
| CCOC(=O)C1=C(O)/C(=C/c2cc(OC)c(OC)c(OC)c2)SC1=Nc1ccc(OC)cc1 | 0.13% (inactive) |
| Cc1ccsc1C1NC(=O)c2c(sc3c2CCN(C)C3)N1 (configuration not stated) | 25.9% (active) |
| O=[N+]([O-])c1cccc(NC2=NCCC2)c1 | 3.59% (inactive) |

| SMILES | inhibition |
| --- | --- |
| Cc1ccc(C)n1NC(=O)c1ccc(O)cc1 | 17% (inactive) |
| O=[N+]([O-])c1cc2c(cc1/C=N/NS(=O)(=O)c1ccc(Br)cc1)OCO2 | 3.45% (inactive) |
| Cc1csc(SCC(=O)NC2CCCCC2)n1 | -5.21% (inactive) |
| Cc1nc(NCc2ccco2)c2oc3ccccc3c2n1 | 25.6% (active) |
| CC(C)CSC1=NSC2=NC(=O)/C(=C\c3ccccc3)C(=N)N12 | -10% (inactive) |
| c1ccc(Nc2nc(N3CCCCC3)nc(N3CCCCC3)n2)cc1 | 2.1% (inactive) |
| O=C(NCc1ccccc1F)C1CCN(C(=O)c2sccc2-n2cccc2)CC1 | 3.14% (inactive) |
| COC(=O)c1ccc(COc2ncnc3c(Cl)cc(Cl)cc23)o1 | 1.47% (inactive) |
| CSc1nnc(-c2cc3c(s2)-c2ccccc2CC3)o1 | 18.2% (inactive) |
| O=C(NCc1n[nH]c(=S)n1-c1ccc(Br)cc1)c1ccc(S(=O)(=O)N2CCOCC2)cc1 | 2.45% (inactive) |
| O=C(O)Cc1c(-c2ccccc2)c2cc(Br)ccc2[nH]c1=O | 22.3% (inactive) |
| CCOC(=O)C/C(C)=N\Nc1nc(-c2ccccc2)cs1 | 1.35% (inactive) |
| O=C(NCc1ccccc1)C1CCCN(S(=O)(=O)c2cccnc2)C1 (configuration not stated) | 20% (inactive) |
| CCCc1cc(=O)[nH]c(Nc2cc(OC)ccc2OC)n1 | -0.31% (inactive) |
| Cc1cccn2c(=O)c3cc(C(=O)NCc4cccnc4)c(=N)n(C(C)C)c3nc12 | 0.19% (inactive) |
| CC(/C=N/NC(=O)Cn1cnc2c1c(=O)n(C)c(=O)n2C)=C\c1ccco1 | 5.25% (inactive) |
| COCCN(C(=O)CSc1nnc(Nc2ccccc2F)s1)c1c(N)n(Cc2ccccc2)c(=O)[nH]c1=O | 3.95% (inactive) |
| COC(=O)c1cc(O)c(O)c(O)c1 | 6.36% (inactive) |
| COc1ccc(C(=O)/C(C#N)=N/Nc2ccc([N+](=O)[O-])cc2)cc1 | 3.64% (inactive) |
| COc1cc(/C=C2/C(=N)N3C(c4ccccc4)=CSC3=NC2=O)ccc1OCC(=O)O | 8.04% (inactive) |
| Cc1ccc(C)c(NC(=O)c2ccccc2NS(=O)(=O)c2cc([N+](=O)[O-])ccc2C)c1 | 8.58% (inactive) |
| CN(C)c1ccc(NC(=O)c2sc(SCC(=O)Nc3nccs3)nc2N)cc1 | 25.2% (active) |
| CCCn1nc(C(=O)NCc2ccc3c(c2)OCO3)c2ccccc2c1=O | 9.46% (inactive) |

| SMILES | inhibition |
| --- | --- |
| c1ccc2c(c1)N1CCN=C1N2CCN1CCCCC1 | 5.87% (inactive) |
| O=C(COc1ncnc2ccccc12)N1CCN(S(=O)(=O)c2ccccc2)CC1 | 28.2% (active) |
| CCCCCCOc1ccc(C(=O)NCCCn2ccnc2)cc1 | -4.66% (inactive) |
| O=C(O)c1ccc(NS(=O)(=O)c2cc(Cl)ccc2Cl)cc1 | 5.33% (inactive) |
| O=C(NC1CCCC1)C1CCC(=O)N1C1CCCC1 (configuration not stated) | 6.41% (inactive) |
| O=[N+]([O-])c1cccc(S(=O)(=O)Nc2nc3ccccc3nc2Nc2cccc(S(=O)(=O)N3CCCCC3)c2)c1 | 9.64% (inactive) |
| O=C1CC(c2ccccc2F)c2c(c3ccccc3[nH]c2=O)O1 (configuration not stated) | 0.7% (inactive) |
| CCc1cc2c(CN3CCN(CC)CC3)cc(=O)oc2cc1O | -1.87% (inactive) |
| CC1(C)CC(CCC(=O)NC(=S)Nc2ccccc2Cl)C(=O)O1 (configuration not stated) | 8.14% (inactive) |
| O=C(O)CSc1cc(C(=O)c2ccccc2O)cn2c(=O)c3c(-c4ccccc4)csc3nc12 | 17.9% (inactive) |
| COc1ccc(S(=O)(=O)Nc2ccc(O)c(Sc3ncn[nH]3)c2)cc1 | 18% (inactive) |
| CC(C)Cc1nnc(NC(=O)CSc2nc(O)c(-c3ccccc3)c(=O)[nH]2)s1 | 4.36% (inactive) |
| O=C(NC1CCN(C(=S)NCCc2ccccc2)CC1)C1CCCCC1 | -6.9% (inactive) |
| CC(NC(=O)c1ccccc1Cl)C(=O)O (configuration not stated) | -7.3% (inactive) |
| CCn1c(COc2ccc(=O)n(-c3ccccc3)n2)nnc1SCc1ccccc1 | 1.85% (inactive) |
| O=Cc1ccc(-c2ccc(C(=O)O)cc2)o1 | 7.72% (inactive) |
| COc1ccc(/C=N/NC(=O)C(Cc2c[nH]c3ccccc23)NC(=O)OCC(C)C)cc1[N+](=O)[O-] (configuration not stated) | 3.34% (inactive) |
| CC1CCc2c(sc3nc(CSc4n[nH]c(N)n4)[nH]c(=O)c23)C1 (configuration not stated) | -10.6% (inactive) |
| Cc1ccc(O)c(-c2cc(C(=O)Nc3ccc(S(=O)(=O)Nc4nccc(C)n4)cc3)[nH]n2)c1 | 5.6% (inactive) |
| CCOC(=O)CSc1ccc(S(=O)(=O)N2CCCC2)cc1[N+](=O)[O-] | -0.65% (inactive) |
| c1cncc(Cc2cc3ccccc3[nH]2)c1 | 4.4% (inactive) |
| CC(O)CNCCCOc1ccc(Cl)cc1C(C)(C)C (configuration not stated) | 2.63% (inactive) |
| Cc1nn(C(=O)c2cccnc2)c(C)c1Sc1ccccc1 | 6.53% (inactive) |

| SMILES | inhibition |
| --- | --- |
| Cc1ccccc1-c1cnn(-c2cccc([N+](=O)[O-])c2)c1N | 1.77% (inactive) |
| O=C(CCC1CCCN(C(=O)c2ccncc2)C1)NCc1ccc(F)c(F)c1 (configuration not stated) | 1.64% (inactive) |
| Cn1c(SCc2nc(-c3ccccc3)no2)nnc1-c1cccs1 | -3.32% (inactive) |
| O=C(Nc1nc(-c2cc3ccccc3oc2=O)cs1)c1ccco1 | 13.4% (inactive) |
| Cc1ccc(C)c(N(C)C(=O)c2cc3c(=O)[nH]c4ccc(C)cc4c3s2)c1 | -2.28% (inactive) |
| Cc1ccc(-n2c(P(C)(=O)O)nc3ccccc32)cc1 | -0.56% (inactive) |
| COC(=O)c1ccc(-c2ccc(/C=N/N3C(=O)C4C5C=CC(C6CC56)C4C3=O)o2)cc1 (configuration not stated) | 4.36% (inactive) |
| Cc1ccc(C(=O)Cn2nnc3ccccc32)cc1C | 5.82% (inactive) |
| COc1ccc2cc3cc(C(=O)NCC4COc5ccccc5O4)oc3nc2c1 (configuration not stated) | 3.66% (inactive) |
| CC(=O)NC(C)CCc1ccccc1 (configuration not stated) | -2.08% (inactive) |
| CCOC(=O)c1c(C)nc2ccc(Cl)cc2c1-c1ccccc1 | 5.75% (inactive) |
| CCN(C(=O)CSc1n[nH]c(-c2cccs2)n1)C1CCS(=O)(=O)C1 (configuration not stated) | -0.17% (inactive) |
| O=C(NCCOc1ccccc1F)c1cc(F)c(F)cc1Cl | 3.2% (inactive) |
| O=C(c1ccc(F)cc1)N(NC(=O)C(O)(c1ccccc1)c1ccccc1)c1ccccc1 | 0.71% (inactive) |
| C=CCn1c(=O)/c(=C/c2ccc(F)cc2)s/c1=C(\C#N)c1nnc2n1CCCCC2 | 20.7% (inactive) |
| CC(=O)Nc1ccc(/C(C)=N/NC(=O)c2ccc(F)cc2)cc1 | 7.12% (inactive) |
| CCOP(=O)(OCC)c1nc(-c2cccc3ccccc23)oc1NCc1ccc(OC)cc1 | 16.1% (inactive) |
| CCn1c(CCNC(=O)c2cccs2)nnc1SCC(=O)Nc1ccc(Cl)cc1 | 2.16% (inactive) |
| O=C(NCC(c1cccs1)N1CCOCC1)c1ccc(Cl)s1 (configuration not stated) | 7.44% (inactive) |
| CC12CCC(C/C1=N\N=C1\NC(=O)/C(=C\c3cccc(Br)c3)S1)C2(C)C (configuration not stated) | 6.04% (inactive) |
| COc1ccc(-c2csc(NC(=O)c3ccc(OCC(=O)N4CCOCC4)c(OC)c3)n2)cc1OC | -0.86% (inactive) |
| Cc1ccc(NC(=O)CN2C(=O)S/C(=C\c3ccc(-c4cccc(C(=O)O)c4C)o3)C2=O)cc1 | 0.51% (inactive) |
| CC(=O)c1cccc(NC(=O)c2cc(-n3cnnc3)ccc2Cl)c1 | 6.6% (inactive) |
